Measurements: the supplement of paper PMC12282887
± gives the standard deviation of the averaged measurements.

Experiments:
Test in all cases: promoter activity interaction Z-score (Lux/OD deviation from empty-vector control); higher = stronger promoter induction by the compound
[1] = system: E. coli BW25113 acrABp lux reporter
Outline: (§1)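 At 37°C, E. coli BW25113 reporter cultures in 40 µl LB Lennox in 384-well plates were read for OD600 and luminescence every 30 min for 12 h. Windows were 0–8 h for wild type and 1–9 h for deletion strains, and wells under 10% of the median growth value were removed. The score is the Z-transformed residual of growth-normalised luminescence against a control fit.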

[2] = system: E. coli BW25113 micFp lux reporter
Outline: as §1

[3] = system: E. coli BW25113 ompFp lux reporter
Outline: as §1

[4] = system: E. coli BW25113 robp lux reporter
Outline: as §1

[5] = system: E. coli BW25113 soxSp lux reporter
Outline: as §1

[6] = system: E. coli BW25113 tolCp lux reporter
Outline: as §1

[7] = 21 µg/ml, genetic background: wild type
[8] = 21 µg/ml, genetic background: ΔmarA
[9] = 21 µg/ml, genetic background: Δrob
[10] = 21 µg/ml, genetic background: ΔsoxS
[11] = 42 µg/ml, genetic background: wild type
[12] = 42 µg/ml, genetic background: ΔmarA
[13] = 42 µg/ml, genetic background: Δrob
[14] = 42 µg/ml, genetic background: ΔsoxS
[15] = 84.1 µg/ml, genetic background: wild type
[16] = 84.1 µg/ml, genetic background: ΔmarA
[17] = 84.1 µg/ml, genetic background: Δrob
[18] = 84.1 µg/ml, genetic background: ΔsoxS
[19] = 168.2 µg/ml, genetic background: wild type
[20] = 168.2 µg/ml, genetic background: ΔmarA
[21] = 168.2 µg/ml, genetic background: Δrob
[22] = 168.2 µg/ml, genetic background: ΔsoxS

SMILES: COc1ccc2cc3[n+](cc2c1OC)CCc1cc2c(cc1-3)OCO2 [Berberine]
- promoter activity interaction Z-score [1, 7]: 0.0236 ± 0.072
- promoter activity interaction Z-score [1, 8]: -0.475 ± 0.1
- promoter activity interaction Z-score [1, 9]: -0.306 ± 0.009
- promoter activity interaction Z-score [1, 10]: 0.123 ± 0.39
- promoter activity interaction Z-score [1, 11]: -0.0191 ± 0.052
- promoter activity interaction Z-score [1, 12]: -0.27 ± 0.38
- promoter activity interaction Z-score [1, 13]: -0.196 ± 0.1
- promoter activity interaction Z-score [1, 14]: 0.128 ± 0.55
- promoter activity interaction Z-score [1, 15]: -0.175 ± 0.13
- promoter activity interaction Z-score [1, 16]: -0.268 ± 0.47
- promoter activity interaction Z-score [1, 17]: -0.263 ± 0.31
- promoter activity interaction Z-score [1, 18]: 0.253 ± 1.1
- promoter activity interaction Z-score [1, 19]: -0.0717 ± 0.13
- promoter activity interaction Z-score [1, 20]: -1.16 ± 0.13
- promoter activity interaction Z-score [1, 21]: -0.157 ± 0.19
- promoter activity interaction Z-score [1, 22]: 0.745 ± 1.3
- promoter activity interaction Z-score [2, 7]: -0.242 ± 0.064
- promoter activity interaction Z-score [2, 8]: 0.146 ± 0.14
- promoter activity interaction Z-score [2, 9]: -0.0671 ± 0.15
- promoter activity interaction Z-score [2, 10]: -0.125 ± 0.15
- promoter activity interaction Z-score [2, 11]: 0.0805 ± 0.15
- promoter activity interaction Z-score [2, 12]: 0.226 ± 0.014
- promoter activity interaction Z-score [2, 13]: 0.0807 ± 0.046
- promoter activity interaction Z-score [2, 14]: 0.68 ± 0.077
- promoter activity interaction Z-score [2, 15]: 0.36 ± 0.12
- promoter activity interaction Z-score [2, 16]: 0.426 ± 0.11
- promoter activity interaction Z-score [2, 17]: 0.14 ± 0.12
- promoter activity interaction Z-score [2, 18]: 0.7 ± 0.18
- promoter activity interaction Z-score [2, 19]: 0.445 ± 0.051
- promoter activity interaction Z-score [2, 20]: 0.425 ± 0.057
- promoter activity interaction Z-score [2, 21]: 0.095 ± 0.17
- promoter activity interaction Z-score [2, 22]: 2.075 ± 0.006
- promoter activity interaction Z-score [3, 7]: -0.331 ± 0.05
- promoter activity interaction Z-score [3, 8]: -0.189 ± 0.11
- promoter activity interaction Z-score [3, 9]: -0.392 ± 0.37
- promoter activity interaction Z-score [3, 10]: -0.128 ± 0.0057
- promoter activity interaction Z-score [3, 11]: -0.202 ± 0.02
- promoter activity interaction Z-score [3, 12]: -0.182 ± 0.032
- promoter activity interaction Z-score [3, 13]: 0.159 ± 0.48
- promoter activity interaction Z-score [3, 14]: -0.184 ± 0.26
- promoter activity interaction Z-score [3, 15]: -0.592 ± 0.13
- promoter activity interaction Z-score [3, 16]: 0.181 ± 0.27
- promoter activity interaction Z-score [3, 17]: -0.302 ± 0.21
- promoter activity interaction Z-score [3, 18]: 0.222 ± 0.86
- promoter activity interaction Z-score [3, 19]: -0.265 ± 0.1
- promoter activity interaction Z-score [3, 20]: -0.655 ± 0.28
- promoter activity interaction Z-score [3, 21]: -0.0984 ± 0.32
- promoter activity interaction Z-score [3, 22]: 0.615 ± 1.2
- promoter activity interaction Z-score [4, 7]: -0.384 ± 0.27
- promoter activity interaction Z-score [4, 8]: -0.668 ± 0.061
- promoter activity interaction Z-score [4, 9]: -0.229 ± 0.035
- promoter activity interaction Z-score [4, 10]: 1.02 ± 0.67
- promoter activity interaction Z-score [4, 11]: -0.378 ± 0.14
- promoter activity interaction Z-score [4, 12]: -0.587 ± 0.51
- promoter activity interaction Z-score [4, 13]: -0.855 ± 0.25
- promoter activity interaction Z-score [4, 14]: -0.0756 ± 0.39
- promoter activity interaction Z-score [4, 15]: -0.935 ± 0.66
- promoter activity interaction Z-score [4, 16]: -0.613 ± 0.14
- promoter activity interaction Z-score [4, 17]: -0.951 ± 0.11
- promoter activity interaction Z-score [4, 18]: -0.288 ± 0.24
- promoter activity interaction Z-score [4, 19]: -0.906 ± 0.21
- promoter activity interaction Z-score [4, 20]: -1.18 ± 0.24
- promoter activity interaction Z-score [4, 21]: -0.88 ± 0.11
- promoter activity interaction Z-score [4, 22]: -0.247 ± 0.37
- promoter activity interaction Z-score [5, 7]: 0.0121 ± 0.039
- promoter activity interaction Z-score [5, 8]: 0.176 ± 0.081
- promoter activity interaction Z-score [5, 9]: 0.152 ± 0.084
- promoter activity interaction Z-score [5, 10]: -0.0133 ± 0.085
- promoter activity interaction Z-score [5, 11]: 0.0147 ± 0.0098
- promoter activity interaction Z-score [5, 12]: 0.336 ± 0.2
- promoter activity interaction Z-score [5, 13]: 0.0622 ± 0.0015
- promoter activity interaction Z-score [5, 14]: -0.227 ± 0.048
- promoter activity interaction Z-score [5, 15]: -0.148 ± 0.0029
- promoter activity interaction Z-score [5, 16]: 0.232 ± 0.064
- promoter activity interaction Z-score [5, 17]: 0.0295 ± 0.037
- promoter activity interaction Z-score [5, 18]: -0.359 ± 0.27
- promoter activity interaction Z-score [5, 19]: -0.174 ± 0.033
- promoter activity interaction Z-score [5, 20]: 0.0364 ± 0.046
- promoter activity interaction Z-score [5, 21]: -0.0651 ± 0.054
- promoter activity interaction Z-score [5, 22]: -0.426 ± 0.38
- promoter activity interaction Z-score [6, 7]: 0.227 ± 1.2
- promoter activity interaction Z-score [6, 8]: 0.771 ± 0.18
- promoter activity interaction Z-score [6, 9]: -0.361 ± 0.45
- promoter activity interaction Z-score [6, 10]: 0.909 ± 0.084
- promoter activity interaction Z-score [6, 11]: 0.235 ± 0.016
- promoter activity interaction Z-score [6, 12]: 1.1 ± 0.24
- promoter activity interaction Z-score [6, 13]: 0.305 ± 0.6
- promoter activity interaction Z-score [6, 14]: 0.638 ± 0.84
- promoter activity interaction Z-score [6, 15]: 0.735 ± 0.75
- promoter activity interaction Z-score [6, 16]: 0.534 ± 0.58
- promoter activity interaction Z-score [6, 17]: 0.496 ± 0.28
- promoter activity interaction Z-score [6, 18]: -0.159 ± 0.1
- promoter activity interaction Z-score [6, 19]: 0.2 ± 1.1
- promoter activity interaction Z-score [6, 20]: -0.272 ± 1.3
- promoter activity interaction Z-score [6, 21]: 0.279 ± 0.36
- promoter activity interaction Z-score [6, 22]: 1.31 ± 0.19
